An excerpt weighted towards active compounds, which were near 3.1% of everything screened.
RAD52 inh – RAD52 DNA annealing inhibitors, primary screen, biochemical, FRET, single point, set 2 | recombinant RAD52 DNA annealing, FRET fluorescence | inhibition, % at 18.7 µM | actives 0.46% (n = 360,000);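 active = every replicate showing at least 50% inhibition; inconclusive = mean inhibition at least 50% but not in every replicate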
RAD54 branch – inhibitors of human RAD54 branch migration, primary screen, biochemical, fluorescence, single point; DNA repair and recombination protein RAD54-like (Homo sapiens), Q92698; RAD54 Holliday junction branch migration, FAM/BHQ fluorescence; inhibition, % at 10.4 µM; actives 0.14% (n = 360,000);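 active = mean normalized replicate activity at least 40 and at least half of replicates scoring 40 or more; inconclusive = only one of the two criteria met; inactive = mean below 40 and under half of replicates reaching 40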;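 also: 0% = median of neutral control wells and 100% = median of positive control wells; inhibitors cause a drop in the FAM fluorescence signal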
AF4-AF9 inh – inhibitors of AF4 peptide binding to AF9, primary screen, biochemical, AlphaScreen, biotin-AF4 peptide, FLAG-AF9, single point; Protein AF-9 (Homo sapiens), P42568; inhibition, % at 10 µM; actives 0.47% (n = 350,000); AID 651704, 2012;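 active = every replicate reaching a set inhibition limit, whatever the replicate mean, cut at about 25% in these data; inconclusive = mean inhibition reaches that limit but some replicates miss it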;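 also: 0% = plate neutral control median and 100% = total signal loss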
Target sequence (P42568 whole entry, looked up): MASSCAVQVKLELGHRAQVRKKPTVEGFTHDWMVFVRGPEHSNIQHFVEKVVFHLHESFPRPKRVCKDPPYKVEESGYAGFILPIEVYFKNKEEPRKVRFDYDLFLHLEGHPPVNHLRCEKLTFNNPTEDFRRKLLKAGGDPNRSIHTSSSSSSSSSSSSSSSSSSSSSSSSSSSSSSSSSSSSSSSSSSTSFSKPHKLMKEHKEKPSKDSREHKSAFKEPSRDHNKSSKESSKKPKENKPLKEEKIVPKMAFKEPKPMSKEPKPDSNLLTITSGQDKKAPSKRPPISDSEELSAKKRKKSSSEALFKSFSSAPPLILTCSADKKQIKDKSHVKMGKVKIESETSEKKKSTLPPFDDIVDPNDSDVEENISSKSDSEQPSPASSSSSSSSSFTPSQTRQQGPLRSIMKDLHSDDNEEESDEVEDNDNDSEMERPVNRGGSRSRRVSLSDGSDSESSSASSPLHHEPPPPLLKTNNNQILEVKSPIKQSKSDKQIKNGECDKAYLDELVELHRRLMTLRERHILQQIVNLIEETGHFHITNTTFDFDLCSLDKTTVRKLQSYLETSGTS
dFosB act-1 – activators of delta FosB homodimer, primary screen, biochemical, fluorescence polarization, TAMRA-CDK5 oligo, single point. purified delta FosB; percent of positive-control signal above neutral wells. AID 493131, 2011. actives 0.99% (n = 340,000). activation, % at 25 µM. Protein FosB (Mus musculus), P13346;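 active = mean activation above about 17%, with every replicate also reaching it, limit read from the data, passing the limit was not always enough; inconclusive = only one of the two conditions met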
INS-1E GSIS act – GLuc luminescence reporter in INS-1E cells, primary screen for activators of glucose-dependent secretion of insulin; activation, % at 16.6 µM; INS-1E GLuc reporter insulin secretion, 2-3 h; actives 0.61% (n = 370,000); AID 743287, 2014;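 active = lowest replicate activation of at least 40%, so every replicate reaches that level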;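 also: 0% = median of neutral control wells and 100% = median of IBMX positive control wells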
DENV2 CPE rescue – inhibitors of DENV2 cytopathic effect, primary screen, cell-based, plate reader, single concentration; DENV2-infected cells, cytopathic effect rescue; CPE inhibition, % at 9.99 µM; actives 1.7% (n = 350,000); AID 651640, 2012; in the data active = CPE inhibition above about 20%, passing the limit was not always enough; inconclusive = no clear call, values can overlap the other calls; tested in BHK-21 cells;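 also: 0% = median of neutral control wells and 100% = median of positive control wells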
dFosB act-2 – activators of mouse delta FosB DNA binding, confirmation, biochemical, fluorescence polarization, TAMRA-CDK5 oligo, cherry-picked samples. shares compounds with dFosB act-1. purified delta FosB; normalised: neutral wells 0, positive control 100. activation, % at 24.9 µM. 2,400 tested, under 10 active. AID 588690, 2011;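 active = highest replicate activation at or above 34% and every replicate reaching that threshold; inconclusive = meets only one of the two criteria; inactive = meets neither criterion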;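 also: higher polarization means more probe DNA bound by delta FosB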
An asterisk follows results filed as active; ? = inconclusive; . = not tested or not shown.

SMILES | RAD52 inh | RAD54 branch | AF4-AF9 inh | dFosB act-1 | INS-1E GSIS act | DENV2 CPE rescue | dFosB act-2
CCOC(=O)Cn1c(=NC(=O)CN2C(=O)CCC2=O)sc2cc(S(N)(=O)=O)ccc21 | -9 | 3 | 0 | -4 | 3 | 0 | .
CNC[C@@H]1Oc2ccc(NS(=O)(=O)c3ccc(Cl)cc3)cc2C(=O)N([C@@H](C)CO)C[C@@H]1C | 0 | 7 | -4 | . | 6 | 8 | .
Cc1cc(NC(=O)CSc2nc(N)c(NC(=O)c3ccccc3F)c(=O)[nH]2)no1 | -20 | -22 | 1 | 22* | 12 | -2 | 6
Cc1noc(C)c1NC(=O)Nc1cccc2c1O[C@@H](CN(C)S(C)(=O)=O)[C@@H](C)CN([C@H](C)CO)C2=O | 0 | 4 | -2 | . | 6 | 5 | .
Cc1cc(Br)cc(C)c1OCC(=O)NNC(=O)CCC(=O)NCc1ccccc1 | -13 | 2 | -1 | 49* | 2 | 9 | 3
CCC(=O)N[C@H]1C=C[C@@H](CC(=O)NCCN2CCCCC2)O[C@@H]1CO | 0 | -5 | -1 | . | 18 | 0 | .
CN(C)CCN(C(=O)c1cccc2ccccc12)c1nc2cc3c(cc2s1)OCO3 | 0 | 23 | 28* | 41* | -45 | -5 | 0
CC(=O)c1ccc(N2CCN(C(=O)/C=C/c3ccc4ccccc4n3)CC2)cc1 | -22 | . | -2 | 40* | -17 | 0 | 3
CNc1c(NS(=O)(=O)c2ccc3c(c2)CCCC3)c(=O)oc2ccccc12 | 6 | -14 | -1 | 37* | 5 | -1 | -3
COc1ccc(C2c3ccc4ccccc4c3Oc3ncn(Cc4ccco4)c(=N)c32)cc1OC (stereo not drawn) | . | 2 | . | 53* | -18 | . | 5
COc1ccc([C@H]2CC(=O)C=C(c3ccc(-c4ccccc4)cc3)C2)cc1OC | -1 | -4 | 2 | -6 | 3 | 1 | .
COc1ccc(S(=O)(=O)Nc2ccc3c(c2)OC[C@H](C)NC[C@@H](C)[C@H](OC)CN(C)C3=O)cc1 | -8 | 7 | -3 | . | 6 | -4 | .
CCc1ccc(NC(=O)CSc2nc3n[nH]c(C)c3c(=N)n2-c2cccc(OC)c2)cc1 | . | -2 | . | 42* | -3 | . | 0
C[C@@H]1CN([C@H](C)CO)C(=O)Cc2cc(NS(=O)(=O)c3ccccc3)ccc2O[C@H]1CN(C)S(=O)(=O)c1cn(C)cn1 | -12 | 0 | 0 | . | 38 | ? | .
CCOc1ccccc1N(CC(=O)NCCOC)C(=O)CCC(=O)Nc1ccccn1 | -12 | -1 | 0 | 2 | -8 | -2 | .
Cc1ccc(-n2c(SCC(=O)NCc3ccco3)nc3sc(C)c(C)c3c2=O)cc1 | . | -6 | . | 31* | . | . | 2
Cc1cccc(NC(=O)Cc2nnc(NC(=O)Nc3ccccc3F)s2)c1 | -19 | . | -5 | 40* | -11 | 1 | 2
COc1cccc(NC(=O)N2C[C@H](O)COC[C@@H]3O[C@@H](CC(=O)N(C)C)CC[C@H]32)c1 | -17 | 1 | -4 | . | 9 | 1 | .
CCOc1ccc2nc(N(CCN(C)C)C(=O)c3cc4ccccc4cc3OC)sc2c1 | . | 16 | . | 48* | . | . | 8
O=C(Nc1ccc2c(c1)[C@H]1C[C@H](CC(=O)N3CCOCC3)O[C@@H](CO)[C@H]1O2)NC1CCCC1 | 9 | -4 | 2 | . | 12 | 7 | .
O=C(Cc1ccccc1)N1CC[C@@H]2[C@H]1c1cc(C#Cc3ccccc3)ccc1N[C@@H]2CO | -24 | -2 | 4 | . | -1 | -6 | .
O=C(NCc1ccccc1)c1cc(-c2ccncc2)nc2ccc(S(=O)(=O)N3CCOCC3)cc12 | 2 | . | -2 | -7 | . | -11 | .
CO[C@@H]1CN(C)C(=O)c2ccc(NC(=O)C3CCCCC3)cc2OC[C@H](C)NC[C@@H]1C | -7 | 20 | -2 | . | -2 | 0 | .
COCCNC(=O)C[C@H]1C[C@@H]2c3cc(NS(C)(=O)=O)ccc3O[C@@H]2[C@@H](CO)O1 | -7 | 10 | -3 | . | 0 | 12 | .
CO[C@@H]1CN(C)C(=O)c2cc(NS(C)(=O)=O)ccc2OC[C@@H](C)N(C(=O)C2CCCC2)C[C@@H]1C | 5 | -9 | 1 | . | 12 | 6 | .
SMILES | RAD52 inh | RAD54 branch | AF4-AF9 inh | dFosB act-1 | INS-1E GSIS act | DENV2 CPE rescue | dFosB act-2
Cc1ccc(CNC(=O)c2ccc(NC(=O)CCS(=O)(=O)c3cccs3)cc2)cc1 | . | 8 | . | 20* | . | . | 3
COc1ccc2c3c(n(C)c2c1)[C@@H](CO)N(Cc1ccncc1)CC31CCN(C(=O)NC(C)C)CC1 | -132 | . | -5 | . | 15 | 6 | .
COCCN(C(=O)COC(=O)COc1ccc2ccccc2c1)c1c(N)n(Cc2ccccc2)c(=O)[nH]c1=O | -20 | -4 | -1 | 19* | 5 | 5 | 0
CC(C)NC(=O)N[C@@H]1C=C[C@@H](CC(=O)O)O[C@@H]1CO | 0 | -1 | 0 | . | -1 | 13 | .
O=c1c2c(O)cc(O)cc2oc2c(O)ccc(O[C@H]3O[C@@H](CO)[C@H](O)[C@@H](O)[C@@H]3O)c12 | -1 | 13 | -6 | 17* | -5 | -11 | -1
CCc1ccc(OCC(=O)NNC(=O)Cc2c(F)cccc2Cl)cc1 | -9 | -1 | 1 | 29* | 11 | 11 | -4
Cc1cnc(C(=O)N2CCN(S(=O)(=O)c3ccc(F)c(F)c3F)CC2)cn1 | -1 | -3 | -1 | 19* | 25 | -2 | -2
CCCC(=O)Nc1nnc(Sc2ccc(N(C)C)cc2)s1 | . | 11 | . | 0 | . | . | .
CCOC(=O)c1c(NC(C)=O)sc2c(OC)cccc12 | . | 4 | . | 0 | . | . | .
COc1cccc(-c2cc(C(=O)N3CCN(S(=O)(=O)c4ccc(Br)cc4)CC3)[nH]n2)c1 | -15 | 2 | 1 | 75* | -16 | ? | 5
N#CC(C#N)=c1ccc2c(c1)N1C3=C(CCCC3)CC3CCCCC31N=2 (stereo not drawn) | . | -12 | . | 3 | . | . | .
Cc1cc(=O)[nH]c(N/N=C/c2c(C)nn(-c3ccc(F)cc3)c2Cl)n1 | -20 | -4 | 2 | 46* | -4 | 4 | 0
Cc1cccc(C)c1NS(=O)(=O)c1ccc(NC(=O)c2ccc(Cl)c([N+](=O)[O-])c2)cc1 | -14 | -26 | -2 | 40* | -11 | -4 | -2
O=S(=O)(N[C@H]1CC[C@@H](CCn2cc(C3(O)CCCC3)nn2)O[C@@H]1CO)c1ccccc1 | 0 | -5 | -1 | . | -13 | ? | .
O=C(N[C@H]1CC[C@H](CCNC(=O)C2CCCCC2)O[C@H]1CO)c1ccncc1 | -2 | 0 | 0 | . | 34 | -16 | .
CN(C)CCN(C(=O)c1ccc(S(=O)(=O)N2CCc3ccccc32)cc1)c1nc2ccc(F)cc2s1 | -18 | -12 | 2 | 62* | 24 | -7 | 0
Cc1ccc(S(=O)(=O)Nc2cccc(-c3ccc4nncn4n3)c2)cc1 | -24 | -11 | 1 | 20* | 7 | -1 | -1
O=C(Cn1cnc2sc(-c3ccccc3)cc2c1=O)NCc1ccccc1 | . | -5 | . | 32* | 1 | . | 5
